This note sets out measurements from PubChem BioAssay (Tox21).

Assay [1] is described as follows: Nuclear factor erythroid 2-related factor 2/antioxidant responsive element (Nrf2/ARE) small molecule agonists: qHTS cell viability counter screen in human keratinocytes (AID 1919968; active = well fitted curve in the direction sought with a large enough effect in the repeat runs; an effect the other way counts as inactive or inconclusive; note: nearly all actives have a fitted effect of over 55% in size). Put shortly:
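Parallel cytotoxicity read: KeratinoSens HaCaT cells, compound treatment 23 h, viability by CellTiter-Fluor fluorescence 1 h post-reagent.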
For orientation: In qHTS, concentration-response curves come from the screen itself.

Assay [2] can be described thus: Nuclear factor erythroid 2-related factor 2/antioxidant responsive element (Nrf2/ARE) small molecule agonists: luciferase reporter gene qHTS assay in human keratinocytes (AID 1919969; note: nearly all actives have a fitted effect of over 35% in size; note: potency is the fitted concentration of half-maximal effect). (A reporter such as luciferase makes a cellular process visible.)
For assay [3], the target named is Gonadotropin-releasing hormone receptor (Homo sapiens) (UniProt P30968). Description: Human gonadotropin-releasing hormone receptor (GnRHR) small molecule agonists, calcium flux assay in GnRHR-HEK293 cells (AID 1920063). Note: nearly all actives have a fitted effect of over 35% in size. Put shortly: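 Calcium flux, agonist mode, human GnRHR stably integrated in HEK293; dye 1 h at 37 C before compound; Ex/Em=480/540 kinetic read, 3 min; 15 concentrations, triplicate.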
For orientation: Calcium assays in cells follow changes in intracellular calcium, usually with a dye or a luminescent sensor.

For assay [4], the target named is KiSS-1 receptor (Homo sapiens) (UniProt Q969F8). The assay can be described thus: Human kisspeptin (KISS1R) small molecule agonists, calcium flux assay in KISS1R-HEK293 cells (AID 1920064; active = well fitted curve in the direction sought with a large enough effect in the repeat runs; an effect the other way counts as inactive or inconclusive). Put shortly:
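Triplicate 15-concentration series were applied to dye-loaded human KISS1R HEK293 cells, and agonist-evoked calcium fluorescence was captured for 3 min.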

The nature of assay [5]: G protein-coupled receptor (GPCR) small molecule agonists, calcium flux assay: HEK293 wild type cell line counter screen (AID 1920065). The method, boiled down:
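Non-specific calcium responders were flagged by adding DMSO-dissolved compounds to dye-loaded cells and reading 480/540 nm fluorescence each second for 3 min; ATP served as positive control.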

Assay [6] can be described thus: p53 small molecule agonists, cell-based qHTS assay with human liver microsomes (AID 1963577).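 Note: p53 response element beta-lactamase reporter cells with liver microsomes plus NADPH.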 Put shortly: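 16 h, 37 C exposure of p53RE-bla cells to compounds with human liver microsomes and NADPH (0.5 mg/mL final each); detection via LiveBLAzer mixture, 2 h dark at room temperature.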
A short description of assay [7]: p53 small molecule agonists, cell-based qHTS assay with rat liver microsomes (AID 1963578). The method, boiled down:
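With rat liver microsomes and NADPH present (0.5 mg/mL final each), p53RE-bla cells are treated with compound for 16 h at 37 C. LiveBLAzer detection mixture is then applied for 2 h at room temperature in the dark.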

A short description of assay [8]: p53 small molecule agonists, cell-based qHTS assay with human liver microsomes: qHTS cell viability counter screen (AID 1963579). Note: nearly all actives have a fitted effect of over 45% in size. Put shortly: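 In this multiplexed counter screen, the reporter plates were subsequently treated with CellTiter-Glo so that cell viability, reflected by luminescence, could be recorded for p53RE-bla cells dosed 16 h with compounds under microsomal activation (HLM and NADPH).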

The nature of assay [9]: p53 small molecule agonists, cell-based qHTS assay with rat liver microsomes: qHTS cell viability counter screen (AID 1963580). Note: nearly all actives have a fitted effect of over 45% in size. The method, boiled down: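 Cytotoxicity counter screen: intracellular ATP measured by CellTiter-Glo luminescence in the same wells as the beta-lactamase reporter read, on HCT-116 p53RE-bla cells exposed 16 h at 37 C to compounds with rat liver microsomes and NADPH, each 0.5 mg/mL final.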

The nature of assay [10]: p53 small molecule agonists, cell-based qHTS assay: qHTS cell viability counter screen (AID 1963581). Note: nearly all actives have a fitted effect of over 45% in size. Put shortly: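 Multiplexed with the reporter read, a CellTiter-Glo step (30 min, room temperature) gauges ATP-based viability of HCT-116 p53RE-bla cells after 16 h compound incubation at 37 C.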
Assay [11] in a line: p53 small molecule agonists, cell-based qHTS assay (AID 1963582; active = well fitted activation curve with a large enough effect in the signal ratio in the repeat runs, not every such curve was filed as active; the % refers to the signal ratio). Put shortly:
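Beta-lactamase reporter cells (p53RE-bla) treated with compounds for 16 h at 37 C; FRET substrate, 2 h, room temperature; fluorescence intensity.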

In assay [12] the target is 5-hydroxytryptamine receptor 2A (Homo sapiens) (UniProt P28223). Description: 5-hydroxytryptamine receptor 2A (HTR2A) small molecule antagonists, cell-based qHTS assay (AID 1963586). Note: nearly all actives have a fitted effect of over 45% in size. The method, boiled down: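 CHO cells stably expressing human HTR2A were plated for 18 h at 37 C, then loaded with calcium dye for 1 h. Compounds were preincubated 5 min at room temperature before DOI (4 nM solution) was added. Kinetic fluorescence was read for 3 min.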

Assay [13] has the same target. Description: 5-hydroxytryptamine receptor 2A (HTR2A) small molecule agonists, cell-based qHTS assay (AID 1963587). Note: nearly all actives have a fitted effect of over 30% in size. Put shortly: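 CHO cells stably expressing human HTR2A, plated 18 h, loaded with calcium dye 1 h at 37 C. Agonist mode: compounds added and intracellular calcium fluorescence recorded kinetically for 2 min at 1 sec intervals.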
Assay [14] concerns the target Muscarinic acetylcholine receptor M1 (Homo sapiens) (UniProt P11229). Description: Cholinergic receptor muscarinic 1 (CHRM1) small molecule antagonists, cell-based qHTS assay (AID 1963588). Note: nearly all actives have a fitted effect of over 40% in size. The method, boiled down:
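Compounds were tested at 15 concentrations in three independent runs. Dye-loaded CHRM1-CHO cells were exposed 5 min at room temperature before stimulation by acetylcholine added at 50nM. Intracellular calcium was read kinetically on FDSS for 3 min.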

Assay [15] in a line: cAMP Responsive Elements (CRE) small molecule antagonists, cell-based qHTS assay (AID 1963591; active = well fitted inhibition curve with a large enough effect in the signal ratio in the repeat runs, not every such curve was filed as active; the % refers to the signal ratio). The method, boiled down:
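Fluorescence intensity from cleaved LiveBLAzer B/G substrate (2 h, room temperature) quantified CRE-bla activity in HEK 293T cells exposed 3 h to compound with 0.25 uM final NKH477.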

Assay [16] addresses Beta-2 adrenergic receptor (Homo sapiens) (UniProt P07550). Description: Adrenergic beta2 receptor (ADRB2) small molecule antagonists, cell-based qHTS assay (AID 1963592). Note: series mostly up to about 92 µM; nearly all actives have a fitted effect of over 50% in size. Put shortly: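 Assay format: CHO-ADRB2 cells, 18-20hr seeding at 37C/5% CO2, then compound plus 1nM isoproterenol agonist mix for 0.5hr RT. Homogeneous time-resolved fluorescence cAMP detection after 1hr, expressed as 665/615 nm ratio.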

In assay [17] the target is D(2) dopamine receptor (Homo sapiens) (UniProt P14416). The assay can be described thus: Dopamine D2 receptor (DRD2) small molecule agonists, cell-based qHTS assay (AID 1963594). Note: nearly all actives have a fitted effect of over 35% in size. The method, boiled down:
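HEK293 cells stably expressing human DRD2, pre-treated with PDE inhibitor Ro20-1724 (0.1 mM final) and compound 10 min at room temperature, then stimulated with NKH477 (200nM […]) for 30 min. cAMP read by HTRF (665/620 nm).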

For assay [18] the target is unchanged. The assay can be described thus: Dopamine D2 receptor (DRD2) small molecule antagonists, cell-based qHTS assay (AID 1963595; active = well fitted inhibition curve with a large enough effect in the signal ratio in the repeat runs, with a control signal flat; the % refers to the signal ratio). The method, boiled down:
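Antagonist mode in DRD2-HEK293 cells: after compound addition with 0.1 mM Ro20-1724, cells received quinpirole (12 nM) and NKH477 (200 nM) for 30 min at room temperature; HTRF cAMP read after 1 h detection.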

Assay [19] addresses Muscarinic acetylcholine receptor M1 (Homo sapiens) (UniProt P11229). The assay can be described thus: Cholinergic receptor muscarinic 1 (CHRM1) small molecule agonists, cell-based qHTS assay (AID 1963589). Note: nearly all actives have a fitted effect of over 35% in size. Put shortly: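 qHTS, 15-point titration, 3 independent runs: compounds pin-transferred onto dye-loaded CHRM1-CHO cells (human M1), calcium fluorescence followed every second to detect agonism.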

Assay [20] can be described thus: cAMP Responsive Elements (CRE) small molecule agonists, cell-based qHTS assay (AID 1963590). Put shortly:
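Quantitative HTS for CRE agonists: HEK 293T CRE-bla cells, overnight plating, 3 h compound incubation at 37 C/5% CO2, then 2 h room-temperature LiveBLAzer B/G FRET substrate loading.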

Each structure is given as a SMILES string. Unmarked numbers belong to inactive results. Inconclusive results are not listed. Active and inactive are the calls of the source. Unless noted, calls come from the whole dose curve.

Sequence of KiSS-1 receptor (Homo sapiens) (Q969F8 whole entry, looked up): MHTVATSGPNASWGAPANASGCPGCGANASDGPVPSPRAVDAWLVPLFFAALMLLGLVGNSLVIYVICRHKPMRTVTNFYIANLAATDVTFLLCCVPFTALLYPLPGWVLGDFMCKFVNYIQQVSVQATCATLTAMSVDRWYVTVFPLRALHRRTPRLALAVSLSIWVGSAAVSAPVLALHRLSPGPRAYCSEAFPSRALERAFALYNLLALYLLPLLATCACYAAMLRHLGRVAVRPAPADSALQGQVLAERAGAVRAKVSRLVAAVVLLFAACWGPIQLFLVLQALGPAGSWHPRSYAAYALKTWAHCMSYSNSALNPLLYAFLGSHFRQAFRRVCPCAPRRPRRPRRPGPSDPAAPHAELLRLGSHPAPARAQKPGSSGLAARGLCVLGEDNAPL
Sequence of 5-hydroxytryptamine receptor 2A (Homo sapiens) (P28223 whole entry, looked up): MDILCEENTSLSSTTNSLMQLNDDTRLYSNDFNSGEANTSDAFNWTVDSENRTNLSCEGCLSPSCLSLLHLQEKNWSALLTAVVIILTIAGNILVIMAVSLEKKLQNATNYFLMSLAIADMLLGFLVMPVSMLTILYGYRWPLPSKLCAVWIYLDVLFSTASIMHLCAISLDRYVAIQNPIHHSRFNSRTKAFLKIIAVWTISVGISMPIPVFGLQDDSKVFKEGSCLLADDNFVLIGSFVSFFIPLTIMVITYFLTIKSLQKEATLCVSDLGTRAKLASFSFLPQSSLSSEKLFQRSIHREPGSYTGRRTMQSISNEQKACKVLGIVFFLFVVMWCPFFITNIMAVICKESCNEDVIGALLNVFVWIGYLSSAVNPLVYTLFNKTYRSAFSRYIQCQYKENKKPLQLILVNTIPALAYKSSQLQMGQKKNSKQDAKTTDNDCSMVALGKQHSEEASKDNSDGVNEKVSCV
Sequence of Beta-2 adrenergic receptor (Homo sapiens) (P07550 whole entry, looked up): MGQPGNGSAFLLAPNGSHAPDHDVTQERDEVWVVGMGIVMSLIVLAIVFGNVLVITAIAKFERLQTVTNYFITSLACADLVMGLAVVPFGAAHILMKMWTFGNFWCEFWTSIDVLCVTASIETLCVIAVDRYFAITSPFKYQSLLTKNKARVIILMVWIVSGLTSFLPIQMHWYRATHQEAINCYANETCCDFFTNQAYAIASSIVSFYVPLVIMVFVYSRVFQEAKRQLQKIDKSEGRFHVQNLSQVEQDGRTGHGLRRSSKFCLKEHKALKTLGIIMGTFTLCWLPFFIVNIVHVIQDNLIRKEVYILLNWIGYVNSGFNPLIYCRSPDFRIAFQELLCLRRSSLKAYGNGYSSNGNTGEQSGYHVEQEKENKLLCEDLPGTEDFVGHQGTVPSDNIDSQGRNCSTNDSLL
Sequence of Muscarinic acetylcholine receptor M1 (Homo sapiens) (P11229 whole entry, looked up): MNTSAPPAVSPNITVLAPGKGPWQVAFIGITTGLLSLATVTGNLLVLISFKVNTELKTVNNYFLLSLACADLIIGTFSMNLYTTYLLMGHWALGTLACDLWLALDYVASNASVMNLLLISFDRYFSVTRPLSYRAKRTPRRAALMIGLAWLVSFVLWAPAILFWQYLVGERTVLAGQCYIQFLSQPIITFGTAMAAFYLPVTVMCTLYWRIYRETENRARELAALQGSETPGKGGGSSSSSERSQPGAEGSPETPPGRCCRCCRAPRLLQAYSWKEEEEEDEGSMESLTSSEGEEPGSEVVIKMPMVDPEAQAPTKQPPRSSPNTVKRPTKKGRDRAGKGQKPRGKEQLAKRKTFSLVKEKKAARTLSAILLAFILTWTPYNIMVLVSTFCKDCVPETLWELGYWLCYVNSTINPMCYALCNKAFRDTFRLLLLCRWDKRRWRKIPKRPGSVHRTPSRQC
Sequence of Gonadotropin-releasing hormone receptor (Homo sapiens) (P30968 whole entry, looked up): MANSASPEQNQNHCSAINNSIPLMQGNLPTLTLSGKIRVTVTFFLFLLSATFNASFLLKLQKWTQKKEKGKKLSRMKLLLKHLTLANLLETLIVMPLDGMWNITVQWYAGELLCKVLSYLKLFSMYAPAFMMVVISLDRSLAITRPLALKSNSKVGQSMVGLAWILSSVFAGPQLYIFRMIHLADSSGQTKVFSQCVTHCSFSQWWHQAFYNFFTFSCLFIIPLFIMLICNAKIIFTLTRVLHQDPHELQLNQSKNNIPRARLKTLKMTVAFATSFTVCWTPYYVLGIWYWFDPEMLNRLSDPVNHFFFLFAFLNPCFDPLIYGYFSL
Sequence of D(2) dopamine receptor (Homo sapiens) (P14416 whole entry, looked up): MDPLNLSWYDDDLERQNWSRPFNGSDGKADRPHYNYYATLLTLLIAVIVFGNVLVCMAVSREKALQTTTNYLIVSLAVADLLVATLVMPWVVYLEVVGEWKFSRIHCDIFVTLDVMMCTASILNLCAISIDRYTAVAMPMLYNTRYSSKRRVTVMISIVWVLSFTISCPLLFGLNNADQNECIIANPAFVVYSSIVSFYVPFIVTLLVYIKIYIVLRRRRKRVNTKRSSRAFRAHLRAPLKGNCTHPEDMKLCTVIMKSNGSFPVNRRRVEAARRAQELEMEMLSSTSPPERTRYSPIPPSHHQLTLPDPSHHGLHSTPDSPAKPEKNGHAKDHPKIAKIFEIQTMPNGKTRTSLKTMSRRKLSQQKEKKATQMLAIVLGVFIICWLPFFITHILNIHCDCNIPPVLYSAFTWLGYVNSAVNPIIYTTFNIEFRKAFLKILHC

As to `CCCCOC(=O)/C=C\C(=O)OCCCC`, the Potency entry in assay [1], in [3], in assay [6], in assay [7], in assay [8] and in assay [9] was “inactive” each time. Besides, the Potency result in assay [10], in assay [11], in assay [12], in assay [13], in assay [14] and in [15] was “inactive” in each case. Further, the Potency result in assay [16], in assay [17] and in [18] was “inactive” in each case. The Potency in assay [2] is 25.2 µM (active). Moreover, the result in assay [4] and in assay [5] was inactive.
Regarding `COc1cc(OC)nc(NC(=O)NS(=O)(=O)Nc2ccccc2C(=O)N(C)C)n1`, the Potency result in assay [1], in assay [2], in assay [3], in assay [6], in assay [7] and in assay [8] was “inactive” each time. The Potency result in assay [9], in [10], in assay [11], in assay [12], in [13] and in [14] was “inactive” in each case. Also, the Potency entry in assay [19], in [17] and in [18] was “inactive” throughout. Moreover, the result in assay [4] and in assay [5] was inactive.
With `SCCCCCCCCS`, the Potency result in assay [1], in assay [2], in assay [3], in assay [6], in assay [7] and in [8] was “inactive” each time. For the same compound, the Potency result in assay [9], in assay [10], in [11], in assay [12], in assay [13] and in [14] was “inactive” each time. Moreover, the Potency entry in assay [20], in assay [16], in [17] and in [18] was “inactive” in each case. Also, the result in assay [4] and in assay [5] was inactive.
For `O=C(CCCl)NCCc1ccccc1`, the Potency entry in assay [1], in assay [2], in assay [3], in [6], in [7] and in assay [8] was “inactive” throughout. Further, the Potency result in [9], in assay [10], in assay [11], in assay [12], in assay [13] and in assay [14] was “inactive” each time. For the same compound, the Potency entry in [20], in [15], in assay [16], in assay [17] and in [18] was “inactive” each time. For the same compound, the result in assay [4] and in [5] was inactive.
On to `O=C(O)c1cc(O)c2c(c1)C(=O)c1cccc(O)c1C2=O`, for which the Potency result in assay [1], in assay [2], in [3], in [6], in assay [7] and in [8] was “inactive” in each case. Also, the Potency result in assay [9], in assay [10], in assay [11], in assay [12], in assay [13] and in assay [14] was “inactive” in each case. The Potency result in assay [19], in [16] and in assay [18] was “inactive” each time. In addition, the result in assay [4] and in assay [5] was inactive.
As for `Nc1nc(CC(=O)O)cs1`, the Potency result in assay [1], in assay [2], in [3], in assay [6], in assay [7] and in [8] was “inactive” throughout. In addition, the Potency entry in [9], in assay [10], in assay [11], in assay [12], in [13] and in assay [14] was “inactive” throughout. The Potency result in [16] and in assay [17] was “inactive” throughout. In addition, the result in assay [4] and in [5] was inactive.
In the case of `CCOC(=O)C(=O)CCc1ccccc1`, the Potency result in assay [1], in assay [2], in [3], in assay [6], in assay [7] and in assay [8] was “inactive” in each case. Further, the Potency entry in [9], in assay [10], in assay [11], in assay [12], in assay [13] and in assay [14] was “inactive” throughout. In addition, the Potency result in [19], in assay [16], in [17] and in assay [18] was “inactive” each time. Besides, the result in assay [4] and in assay [5] was inactive.
